Here are results for 40 sequences from the OligoGym collection.
Note: reference of the scale not given here.

The target of one experiment is ETS1. In words: pooled miR-30 sensor sort-seq; sequence = guide strand. As to conditions: shRNA.
Regarding TTCTTGTTTGATAGCAAAGTAG, the sensor-assay potency score (higher = more potent) was -1.22.
TAGCAAAGTAGTCATTCTGCAA: the sensor-assay potency score (higher = more potent) was -0.233.
Same read-out and setting: as for TATCGTAGCTCTCTATGCTTTC, the figure is -0.783.
For the sequence TTTTTGTCGTAATAGTAGCGTA, the sensor-assay potency score (higher = more potent) is -0.88.
AAGACTGACAGGATTTATCAGT registered a sensor-assay potency score (higher = more potent) of -0.516.
The same measure, in the same setting: as for TGAGACATCATTTCTTTGCTGC, the figure is 0.679.

In a further experiment the target is EYA3. Described as above. As to conditions: shRNA.
As to TTTTCCTGGACTGATCATCAGT, the sensor-assay potency score (higher = more potent) was -0.683.
The same measure, in the same setting: as for TAGTCTGACCTGTGACTCCAAA, the figure is -0.964.
Still for that read-out and setting: the same measure for TTTCTTCCATTGTTAAACCTGA: -0.4.
On the same count and under the same terms, as for TTCTGCTCTTAATCTCTGCAGT, the figure is -0.462.
TTGCTCTCCTGATTCCTGCATC returned a sensor-assay potency score (higher = more potent) of -0.293.
The same measure, in the same setting: the same measure for TTGCTAGTCATGTTTTTCCTGG: -0.514.
Still for that read-out and setting: as for TAGTTTGCTCTCCTGATTCCTG, the figure is -0.14; as for TTTGGTAGCACTATAGATGTTC, 0.549.
In the case of TTGACTTATAGTTTGCTCTCCT, the sensor-assay potency score (higher = more potent) is 0.627.
On the same count and under the same terms, the same measure for TTAGTCTGACCTGTGACTCCAA: -0.459; for TTGAGTCTGCTGTAGTGTCTGG: -0.331.
In turn, TCTGGTATTGAGTCTGTCCAGG came in with a sensor-assay potency score (higher = more potent) of -0.468.
Still for that read-out and setting: the same measure for TATAATCATTGGATGAGCGAGG: -0.793; for TTAATCTCTGCAGTGCTTCCTT: 0.585; for ATCACTGTTAGTCTGACCTGTG: 0.133.
Still for that read-out and setting: the same measure for TAATCCTGGTTTGAGATGCTGG: -0.375; for TTCTAATTCACTGTCTTGGGAA: -0.169; for TTTACTTGGTGTAGTCTGGGAC: -0.478.
Consider TTGTGAGGTATAATCATTGGAT, for which the sensor-assay potency score (higher = more potent) is -0.583.
On to TAGTCCATATAGGAGAACCTTG, for which the sensor-assay potency score (higher = more potent) is -1.31.
Sequence TAGATTTCTCTCACTTTCCGGT registered a sensor-assay potency score (higher = more potent) of 0.197.
For TTTAATGCAGTTCCTAACCAGG, the sensor-assay potency score (higher = more potent) is -1.16.
Still for that read-out and setting: the same measure for TAGTGTCTGGTATTGAGTCTGT: -0.308.

A further experiment addresses F2R. Described as above. As to conditions: shRNA.
With TATCACATTCTGCTTTGCCAGT, the sensor-assay potency score (higher = more potent) is -0.848.
In turn, TTTCATGGTCATTACCTCCTAG gave a sensor-assay potency score (higher = more potent) of 0.0335.
TTTCAGGATGAACACAACGATG displayed a sensor-assay potency score (higher = more potent) of -1.75.
Turning to TAATAGCTGATCTTAAAGGGGA, the sensor-assay potency score (higher = more potent) is -0.239.
With TTGGCTTATGTGTACAGTGTGT, the sensor-assay potency score (higher = more potent) was -0.314.
Same read-out and setting: as for ATAGACACATAACAGACCGTGG, the figure is -0.63; as for TAGTACTAAGTCTTACCTCTTA, -0.241.
Same read-out and setting: as for TTTCTGGCCAATCTGTGTCTGA, the figure is -0.414; as for TAAACTTTTCTTTTTAACCTCC, 0.474; as for TTACTTGCCATCAACTGCCCAC, -0.043.
For the sequence TTACACATACATCACACTCTAT, the sensor-assay potency score (higher = more potent) is -0.0427.
